In PubChem BioAssay AID1159580 (chemical genetic matrix, 2015):
Values joined by “and” are separate entries in the source; they are usually repeats but may differ in a detail not shown here. Identical values can stand only once. Among all 5,500 compounds or so, about 2,000 (36%) were called active. Not shown: some 18% with an inconclusive outcome. Cut-off read from the data, not from the text of the source: active = normalized growth mostly below about 0.91 (no sharp cut-off); inconclusive = no clear call, values can overlap the other calls; inactive = mostly above about 0.92. This is one part of the list.

Test: chemical genetic growth profiling, strain panel (AID 1159580);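 note: tested at 20 µM; growth read once vehicle control cultures reached saturation at 30 °C; 1 = growth at the plate median or of vehicle wells; lower values mean less growth of the strain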
Conditions: S. cerevisiae deletion strains, growth OD

Measured: normalized growth

OCC(O)C(O)C(O)C(O)C(O)CO (configuration not stated)
inactive: locus YAL021C, strain ccr4, hits give low values 0.995 | locus YAL026C, strain drs2, hits give low values 0.991 | locus YAL030W, strain snc1, hits give low values 0.99 | locus YBL061C, strain skt5, hits give low values 0.989 | locus YBR009C, strain hhf1, hits give low values 1 | locus YBR021W, strain FUR4, hits give low values 1.02 | locus YBR023C, strain chs3, hits give low values 0.995 | locus YBR171W, strain sec66, hits give low values 0.991 | locus YBR229C, strain ROT2, hits give low values 0.96 | locus YBR231C, strain swc5, hits give low values 0.991 | locus YBR279W, strain paf1, hits give low values 0.991 | locus YCL011C, strain gbp2, hits give low values 0.999 | locus YCL016C, strain dcc1, hits give low values 0.989 | locus YCL029C, strain bik1, hits give low values 0.974 | locus YCL061C, strain MRC1, hits give low values 0.99 | locus YCL069W, strain vba3, hits give low values 1 | locus YCR088W, strain abp1, hits give low values 0.989 | locus YDL005C, strain med2, hits give low values 1 | locus YDL035C, strain GPR1, hits give low values 1.01 | locus YDL040C, strain nat1, hits give low values 0.982 | locus YDL074C, strain BRE1, hits give low values 1.05 | locus YDL101C, strain DUN1, hits give low values 1.01 | locus YDL185W, strain tfp1, hits give low values 0.954 | locus YDL192W, strain arf1, hits give low values 1 | locus YDR001C, strain nth1, hits give low values 0.99 | locus YDR069C, strain doa4, hits give low values 0.995 | locus YDR101C, strain arx1, hits give low values 0.974 | locus YDR137W, strain rgp1, hits give low values 1.02 | locus YDR159W, strain sac3, hits give low values 0.98 | locus YDR162C, strain NBP2, hits give low values 1 | locus YDR195W, strain ref2 0.965 | locus YDR297W, strain sur2, hits give low values 0.997 | locus YDR318W, strain mcm21, hits give low values 0.956 | locus YDR334W, strain swr1, hits give low values 0.987 | locus YDR335W, strain msn5, hits give low values 0.993 | locus YDR388W, hits give low values 0.985 | locus YDR392W, strain spt3, hits give low values 0.99 | locus YDR502C, strain sam2, hits give low values 1.01 | locus YEL003W, strain gim4, hits give low values 0.994 | locus YEL037C, strain rad23, hits give low values 0.992 | locus YEL061C, strain CIN8 (second series), hits give low values 0.979 | locus YEL061C, strain CIN8, hits give low values 0.993 | locus YER015W, strain faa2, hits give low values 0.994 | locus YER016W, strain bim1, hits give low values 0.983 | locus YER110C, hits give low values 0.97 | locus YER111C, strain swi4, hits give low values 0.989 | locus YER155C, strain BEM2 (second series), hits give low values 0.989 | locus YER155C, strain BEM2, hits give low values 1 | locus YER167W, strain BCK2, hits give low values 0.997 | locus YFR010W, strain ubp6, hits give low values 0.99 | locus YGL078C, strain dbp3, hits give low values 1.01 | locus YGL086W, strain mad1, hits give low values 1.01 | locus YGL167C, strain pmr1, hits give low values 0.996 | locus YGL173C, strain kem1, hits give low values 1 | locus YGL227W, strain vid30, hits give low values 0.992 | locus YGL240W, strain doc1, hits give low values 1 | locus YGL248W, strain PDE1, hits give low values 1.02 | locus YGL253W, strain hxk2, hits give low values 0.989 | locus YGR135W, strain pre9, hits give low values 1.05 | locus YGR252W, strain gcn5, hits give low values 1.1 | locus YHR013C, strain ard1, hits give low values 0.981 | locus YHR027C, strain rpn1, hits give low values 1 | locus YHR030C, strain SLT2, hits give low values 0.998 and 0.954 | locus YHR079C, strain IRE1 (second series), hits give low values 0.992 | locus YHR079C, strain IRE1, hits give low values 0.973 | locus YHR094C, strain hxt1, hits give low values 0.965 | locus YHR129C, strain ARP1, hits give low values 1.02 | locus YHR142W, strain chs7, hits give low values 0.995 | locus YHR200W, strain rpn10, hits give low values 0.991 | locus YIL066C, strain RNR3, hits give low values 0.995 | locus YIL073C, strain SPO22, hits give low values 1.07 | locus YIL125W, strain kgd1, hits give low values 0.967 | locus YIR030C, strain dcg1, hits give low values 1.01 | locus YJL092W, strain hpr5, hits give low values 0.993 | locus YJL095W, strain BCK1 (second series), hits give low values 0.993 | locus YJL095W, strain BCK1, hits give low values 1.09 and 0.974 | locus YJL115W, strain asf1, hits give low values 0.982 | locus YJL129C, strain trk1, hits give low values 1 | locus YJL134W, strain LCB3, hits give low values 0.985 | locus YJL154C, strain vps35, hits give low values 0.991 | locus YJL164C, strain tpk1, hits give low values 0.994 | locus YJL166W, strain qcr8, hits give low values 0.996 | locus YJL168C, strain set2, hits give low values 0.984 | locus YJL187C, strain SWE1 (second series), hits give low values 1.01 | locus YJL187C, strain SWE1, hits give low values 1 | locus YJR043C, strain POL32, hits give low values 1.02 | locus YJR066W, strain TOR1, hits give low values 0.927
